Data from PubChem BioAssay AID686971 (National Center for Advancing Translational Sciences (NCATS), 2013).
Screen size: about 360,000 compounds; about 7,500 (2.1%) were called active. Another 8% or so got no clear call; they are omitted. Calls come from the whole dose curve; as a rule, active = well fitted cell-killing curve with a large enough effect; inconclusive = small, poorly fitted or top-dose-only effect, or effect the other way, or another doubt; inactive = no such curve, though single readings can be large or run the other way. Shown is part of a subset that was picked to be rich in actives.

experiment: qHTS for induction of synthetic lethality in tumor cells producing 2HG: qHTS for the HT-1080-IDH1KD cell line; details: HT-1080 IDH1 knockdown viability, ATP luminescence, 48 h; series mostly up to 46.1 µM; activity, negative = toxicity: at the top concentration;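 for activity, negative = toxicity: 0% = DMSO wells and -100% = cell-free medium wells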
Summary of the method: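 Knockdown cells (IDH1KD HT-1080) received compounds 2 h after plating at 750 cells/well and were kept 48 h at 37 °C in 5% FBS RPMI. A CellTiter-Glo luminescence read gave % activity for curve fitting.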
Potency is the fitted concentration of half-maximal effect.

| Compound | activity, negative = toxicity | Potency |
| --- | --- | --- |
| Cc1ccc(C=O)c([B-](F)(F)F)c1 | 3.04% (inactive) | – |
| CC(=O)c1ccc(Nc2nc(C(N)c3ccccc3)cs2)cc1 (stereo unspecified) | -10% (inactive) | – |
| CCC(C)CN1C(=O)CSCC1(C)C(=O)NCc1ccccc1 (stereo unspecified) | 24.8% (inactive) | – |
| CN1OC[C@@H]2CN(C(=O)c3cccnc3)[C@H](c3ccc(N4CCCCC4)cc3)C[C@@H]21 | 11.3% (inactive) | – |
| CCC(O)C1CCN(Cc2cn(-c3ccc(OC)cc3)nc2-c2cccc(F)c2)CC1 (stereo unspecified) | – | 14.6 µM (active) |
| CC(=O)Nc1cc(-c2ccc(N3CCN(C)CC3)cc2)cn2c(-c3cccc(C(=O)N(C)C)c3)cnc12 | 2.62% (inactive) | – |
| CCOc1ccc(OCc2ccc(C(=O)Nc3cccc(C)n3)o2)cc1 | 2.75% [at 9.24 µM] (inactive) | – |
| S=C(NCCCc1ccccc1)Nc1ccc(Br)cc1 | – | 16.4 µM (active) |
| Cc1ccc(F)c(S(=O)(=O)NC(=O)C2(C)CCN2C(=O)CCc2cccs2)c1 (stereo unspecified) | 14.3% (inactive) | – |
| O=C(Nc1cccc(Cl)c1)c1cc([N+](=O)[O-])ccc1N1CCN(CCO)CC1 | -0.581% (inactive) | – |
| CCOC(=O)c1ccc(NC(=O)c2nc[nH]c2C(=O)NCc2ccccc2)cc1 | 9.29% (inactive) | – |
| CCOC(=O)C(C(=O)OCC)C(C#N)c1ccccc1 (stereo unspecified) | 1.46% (inactive) | – |
| CC(C)(C)Cc1c(C2CCCCC2)nc2ccc(Br)cn12 | -20.5% (inactive) | – |
| CC(=O)NN1C(=O)c2ccccc2NC1c1ccccc1 (stereo unspecified) | 5.4% (inactive) | – |
| CCN(CC)CCCC(C)n1c2nc(=O)[nH]c(=O)c-2nc2cc(Cl)ccc21 (stereo unspecified) | – | 16.4 µM (active) |
| O=C(Nc1nnc(C2CC2)s1)c1ccccn1 | – | 5.01 µM (active) |
| Cc1c(CCO)c(=O)[nH]n1C(=O)c1c(F)cccc1F | – | 6.31 µM (active) |
| N#C/C(=C(/O)COC(=O)COc1ccc(Cl)cc1)c1nc2ccccc2[nH]1 | 25.4% (inactive) | – |
| CSc1ncnc2c1ncn2CCCNCC(C)c1ccccc1 (stereo unspecified) | 0.421% (inactive) | – |
| CCOC(=O)[C@]12CCCC=C1N(CCC1=CCCCC1)C(=O)[C@H](CC(=O)N1CCSCC1)C2 | -6.14% (inactive) | – |
| COc1ccccc1CNC(=O)c1cc(-c2cc(F)ccc2OC)n[nH]1 | -19.4% (inactive) | – |
| Cn1ncc([N+](=O)[O-])c1C(=O)Nc1cc(Cl)ccc1Cl | -2.97% (inactive) | – |
| Cc1ccccc1NC(=O)Cc1nc(COC(=O)c2ccc(C(F)(F)F)cc2)cs1 | 3.99% (inactive) | – |
| CN(C)C1CN(Cc2cn(Cc3ccccc3)nn2)S(=O)(=O)C1 (stereo unspecified) | 8.37% (inactive) | – |

| Compound | activity, negative = toxicity | Potency |
| --- | --- | --- |
| Cc1ccc(S(=O)(=O)N2CCCCC2)cc1NC(=O)CCNC(=O)c1ccccc1Cl | 3.61% (inactive) | – |
| O=C(N/N=C/c1ccccc1O)C1CCCC1 | – | 23.1 µM (active) |
| CCCCN1CC(C)(C)[C@H](CC(=O)Nc2ccc(Br)cc2)C1=O | 8.88% (inactive) | – |
| CCOC(=O)C1(C)CCCN(C(=O)c2ccc(F)c(Cl)c2)C1 (stereo unspecified) | 1.41% (inactive) | – |
| CCOC(=O)C1(C)CCCN(C(=O)c2ccc(N(C)C)cc2)C1 (stereo unspecified) | 8.71% (inactive) | – |
| COC(=O)c1ccc(COc2ccc(/C=N/NC(=O)C(=O)Nc3ccc(OC)cc3)cc2OC)o1 | 4.05% (inactive) | – |
| Cc1noc(C)c1S(=O)(=O)N(C)C[C@H]1OCCCC[C@@H](C)Oc2ccc(NC(=O)CCCN(C)C)cc2C(=O)N([C@H](C)CO)C[C@@H]1C | 9.14% (inactive) | – |
| COc1ccccc1CN1CCN(C(c2ccccc2)c2ccccc2)CC1 | -3% (inactive) | – |
| Cn1cc(C(=O)c2ccc(Cl)cc2Cl)cc1C(=O)NN | -23% (inactive) | – |
| CC(Oc1ccc(Br)cc1)C(=O)NC1CCCCCC1 (stereo unspecified) | -4.13% (inactive) | – |
| O=C1NC(Cc2ccccc2)c2nc3ccc(Br)cc3c(=O)n2-c2cc3ccccc3cc21 (stereo unspecified) | -9.22% (inactive) | – |
| COCCNC(=O)C1CCCN(Cc2ccccc2Cl)CC1 (stereo unspecified) | 1.46% (inactive) | – |
| O=C1CC(c2ccccc2)=NN1c1ccc([N+](=O)[O-])cc1 | – | 20.6 µM (active) |
| O=C(NCc1ccc(F)cc1)c1cc(C2CCCCN2C(=O)C2CCCCC2)on1 (stereo unspecified) | -11.2% (inactive) | – |
| COCCCn1c(C(=O)NC2CCCCC2)cc2c(=O)n3cccc(C)c3nc21 | 15.5% (inactive) | – |
| NC(=O)c1ccccc1N(Cc1ccccc1)S(=O)(=O)c1ccccc1 | -3.44% (inactive) | – |
| CCc1nc2c(OCC(N)=O)cccn2c1N(C)C(=O)c1ccc(OC)cc1 | 3.04% (inactive) | – |
| COc1cccc(-c2cc3nc(NCCOc4ccccc4Cl)n(C)c(=O)c3s2)c1 | 10.4% (inactive) | – |
| Cc1cccc(CN2CCN(C3CN(Cc4ccccc4)S(=O)(=O)C3)CC2)c1 (stereo unspecified) | -7.16% (inactive) | – |
| O=C(NNC(=O)C1CCC1)c1ccccc1 | 4.36% (inactive) | – |
| COc1ccc(-c2nn(-c3ccccc3)cc2/C=C\C(=O)N2CCOCC2)cc1[N+](=O)[O-] | 2.09% (inactive) | – |
| Nc1c(-c2ccccc2)nnn1Cc1ccccc1 | -15.5% (inactive) | – |
| CCn1cc(CN2CCC(C(=O)Nc3cccc(-c4cccc(Cl)c4)c3)CC2)cn1 | – | 18.4 µM (active) |
| O=C(Nc1ccncc1)c1ccc(Cl)c([N+](=O)[O-])c1 | 7.37% (inactive) | – |

| Compound | activity, negative = toxicity | Potency |
| --- | --- | --- |
| COc1ccc(CNC(=O)/C(C#N)=C/c2cccc(OC)c2OC)cc1 | – | 25.9 µM (active) |
| C=CCSc1nc2c(c(=O)[nH]c(=O)n2C)n1Cc1ccccc1 | 0.829% (inactive) | – |
| Cc1cc(C)nc(SCc2ccccc2C#N)n1 | -4.58% (inactive) | – |
| CC(C)C[C@H](NC(=O)N1CC(=O)Nc2ccccc21)C(=O)N[C@H](Cc1ccccc1)C(=O)O | 2.48% (inactive) | – |
| O=C(CO/N=C/c1ccccc1O)NNC(=O)c1ccccc1Cl | -23.8% (inactive) | – |
| Cc1nc2ccccn2c(=O)c1NC(=O)c1ccc(Br)o1 | 8.09% (inactive) | – |
| O=c1ccc2c(-c3ccccc3S(=O)(=O)O)c3ccc(O)c(O)c3oc-2c1O | – | 14.6 µM (active) |
| COc1ccc(S(=O)(=O)N[C@@H]2C=C[C@@H](CC(=O)N3CCc4ccccc4C3)O[C@@H]2CO)cc1 | 18.3% (inactive) | – |
| CN(C)c1ccc(Nc2c3c4c(cccc4n(C)c2=O)C(=O)c2ccccc2-3)cc1 | – | 4.61 µM (active) |
| CN1CCN(c2ccncc2S(=O)(=O)N2CCCC2)CC1 | 4.49% (inactive) | – |
| O=C(c1cc(C2CCCCN2S(=O)(=O)c2ccccc2)on1)N1CCOCC1 (stereo unspecified) | 19.8% (inactive) | – |
| COc1ccc(NC(=O)N(C)C[C@@H]2OCc3cn(nn3)CCCC(=O)N([C@H](C)CO)C[C@H]2C)c(OC)c1 | -13.7% (inactive) | – |
| CO[C@@H]1CN(C)C(=O)c2cc(NC(=O)Nc3cc(F)ccc3F)ccc2OC[C@H](C)N(C(=O)c2ccccn2)C[C@@H]1C | 5.07% (inactive) | – |
| Cc1[nH]n(-c2ccc([N+](=O)[O-])cc2)c(=O)c1C=NCCN1CCN(C(=O)c2ccccc2F)CC1 | -28.4% (inactive) | – |
| CN(C)c1nc(=Nc2cccc(Cl)c2)ss1 | -2.12% (inactive) | – |
| CCc1ccccc1NC(=O)CN1CCN(C(=O)c2cc(C3CC3)nn2-c2ccccc2)CC1 | -0.558% (inactive) | – |
| CCCn1c(N)c(C(=O)CSc2nnc(Cc3cccs3)n2C2CC2)c(=O)[nH]c1=O | 8.77% (inactive) | – |
| COc1ccc2c(c1OC)C(=O)OC2Nc1nc(-c2ccccc2)cs1 (stereo unspecified) | – | 10.3 µM (active) |
| O=C1C=C(NS(=O)(=O)c2ccccc2)C(=O)c2ccccc21 | -20.1% (inactive) | – |
| Cc1ccc(C(=O)N2CCCc3ccccc32)c(Cl)c1 | 0.883% (inactive) | – |
| Cc1noc(C)c1NC(=O)N(C)C[C@@H]1Oc2cc(Br)ccc2S(=O)(=O)N([C@@H](C)CO)C[C@H]1C | 0.461% (inactive) | – |
| CCCNC(=O)C[C@@H]1CC[C@@H]2[C@H](COC[C@H](O)CN2C(=O)c2cc(Cl)cc(Cl)c2)O1 | 16.4% (inactive) | – |
| CCCOc1ccc(F)cc1-c1cc(C(=O)NCc2ccc(F)cc2)[nH]n1 | -15.1% (inactive) | – |
| CCCCN1CC(N2CCN(Cc3cccc(C)c3)CC2)CS1(=O)=O (stereo unspecified) | 10.1% (inactive) | – |

| Compound | activity, negative = toxicity | Potency |
| --- | --- | --- |
| CC1(C(=O)NCc2ccc3c(c2)OCO3)CCN1CCc1ccccc1 (stereo unspecified) | 0% (inactive) | – |
| Cc1c(/C=N/N2C(=O)C3C4C=CC(C4)C3C2=O)c2ccccc2n1C (stereo unspecified) | -0.0518% (inactive) | – |
| CC(C)(C)c1cc(C(=O)NN)n(Cc2ccc(Cl)cc2Cl)n1 | – | 14.6 µM (active) |
| Cc1ccc(S(=O)(=O)N2CC3C(=O)C[C@@H](c4ccccc4Cl)N(S(=O)(=O)c4ccc(C)cc4)C3CC2c2ccccc2)cc1 (stereo partly specified) | 6.47% (inactive) | – |
| COC(=O)[C@@]1(Cc2ccc(F)cc2)[C@H]2c3cc(C(=O)N4CCCC4)n(Cc4ccc(OC(F)(F)F)cc4)c3C[C@H]2CN1C(=O)c1ccccc1 | – | 23.1 µM (active) |
| COC(=O)C1(C(=O)OC)C[C@H](c2ccccc2)N(Cc2ccccc2OC)[C@@H]1c1ccccc1 | -10.5% (inactive) | – |
| Cc1nc(N2CCOCC2)c2c(C)c(C(=O)Nc3ccc(C(F)(F)F)cc3)sc2n1 | – | 20.6 µM (active) |
| O=C(NN=Cc1ccc2c(c1)CCC2)c1ccccc1O | 5.14% (inactive) | – |
| COc1ccc(CC(N)c2csc(NC(=O)Nc3ccc(C(C)C)cc3)n2)cc1 (stereo unspecified) | – | 14.6 µM (active) |
| CCOC(=O)C1=CC[C@@H](c2ccccc2)N(S(=O)(=O)c2ccc(C)cc2)[C@H]1c1cccc(OC)c1 | 4.62% (inactive) | – |
| Cc1cc(NC(=O)/C=C/C(=O)N(c2ccccc2C)C(C(=O)NC2CCCC2)c2ccc(F)cc2)no1 (stereo unspecified) | – | 10 µM (active) |
| Cc1onc(-c2ccccc2Cl)c1C(=O)OCc1nnc(-c2ccccc2)o1 | -11% (inactive) | – |
| N=C1C(c2nc3ccccc3[nH]2)=C(O)CN1NC(=O)c1c[nH]c2ccccc12 | 4.62% (inactive) | – |
| COCCNC(=O)C1(C)CCCN(Cc2cccc(F)c2)C1 (stereo unspecified) | 9.99% (inactive) | – |
| CSc1ccccc1C(=O)Nc1cccc(C(C)=O)c1 | -6.03% (inactive) | – |
| CCCCCCn1c(=O)n2n(c1=O)C[C@]1(OC(=O)NCc3ccc(OC)c(OC)c3)CN(S(=O)(=O)c3ccc(C)cc3)C[C@]1(O)C2 | -14.7% (inactive) | – |
| C[C@H](NC(=O)CC[C@H]1O[C@@H](n2ccc(=O)[nH]c2=O)[C@H](O)[C@@H]1O)c1cccc2ccccc12 | 19.5% (inactive) | – |
| CCOC(=O)NC(=O)/C(C#N)=C\c1ccccc1 | 1.01% (inactive) | – |
| CC1=C(C(=O)N2CCOCC2)CC(CC(=O)NCc2cccs2)C(=O)N1CCCN1CCCC1=O (stereo unspecified) | 14.2% (inactive) | – |
| CCOC(=O)N1CCN(C(=O)c2ccccc2N(Cc2ccccc2)S(=O)(=O)c2ccc(OC)cc2)CC1 | – | 3.26 µM (active) |
| CC(=O)Nc1ccc(Nc2cc(C)nc(Nc3ccc(NC(C)=O)cc3)n2)cc1 | 1.27% (inactive) | – |
| CCn1c(SCC(=O)Nc2ccc3c(c2)OCCO3)nnc1-c1ccncc1 | 14.6% (inactive) | – |
| O=C(Cc1ccc(-c2ccccc2)cc1)NC(c1ccccc1)c1ccccc1 | -29.4% (inactive) | – |
| CCc1nc2ccc(C(=O)Nc3cc(-c4ccccc4)ccc3OC)cn2c1N(CC)CC(=O)N(C)C | -21.6% (inactive) | – |
